Measured values published in PubChem BioAssay (EPA / NIEHS).
Results filed as inconclusive are left out. The source made the active and inactive calls. The calls were made as follows, unless noted: active = hit-call score of the fitted dose curve at least 0.9, where 1 is the maximum; inconclusive = response in the unintended direction; inactive = score below 0.9.

What was measured:
[1] = read-out: X-box binding protein 1 (XBP1), XBP1 (gene 7494); assay: LTEA_HepaRG_XBP1: Life Technologies and Expression Analysis (LTEA) Assay for X-box binding protein 1 (XBP1) using HepaRG (AID 2283540; active = hit-call score of the fitted dose curve at least 0.9, where 1 is the maximum; inactive = score below 0.9); conditions: mRNA level, 48 h; actives raise or lower the signal
Outline: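 Transcript levels of XBP1, measured by qRT-PCR and normalised to three housekeeping genes, were fitted bidirectionally relative to 0.5% DMSO controls. Human HepaRG cells received eight-point half-log dilutions from 100 uM for 48 h.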

[2] = LTEA_HepaRG_LDH_cytotoxicity: Cytotoxicity Assessment in the Life Technologies and Expression Analysis (LTEA) Assay (AID 2283563);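 as to AC50: LDH activity released into spent culture medium as a marker of cell death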
Outline: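 Cells were thawed and plated for 48 h. Medium was then replaced with serum-free induction medium. Chemicals (8 half-log points, maximum 100 uM, 0.5% DMSO) were added in duplicate for 48 h, after which spent medium was assayed for LDH.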

[3] = TOX21_p53_BLA_p2_viability: Viability Assessment in the Tox21 HCT-116 p53 Agonism Beta-lactamase Assay, Phase 2 (AID 2283591);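 also: compound exposure lasted 16 h at 37 °C; actives lower the ATP signal meaning cytotoxicity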
Outline: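 HCT-116 p53-bla cells (4000/well) rested 5 h at 37C, then received compounds in DMSO (217-fold dilution) for 16 h at 37C, 5% CO2. After the CCF4 read, CellTiter-Glo was added; ATP luminescence was read after 30 min at room temperature.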

[4] = biological target: Cellular tumor antigen p53 (Homo sapiens) (UniProt P04637); assay: TOX21_p53_BLA_p2_ratio: Tox21 HCT-116 p53 Agonism Beta-lactamase Assay, Ratio, Phase 2 (AID 2283592)
Sequence of Cellular tumor antigen p53 (Homo sapiens) (P04637 whole entry, looked up): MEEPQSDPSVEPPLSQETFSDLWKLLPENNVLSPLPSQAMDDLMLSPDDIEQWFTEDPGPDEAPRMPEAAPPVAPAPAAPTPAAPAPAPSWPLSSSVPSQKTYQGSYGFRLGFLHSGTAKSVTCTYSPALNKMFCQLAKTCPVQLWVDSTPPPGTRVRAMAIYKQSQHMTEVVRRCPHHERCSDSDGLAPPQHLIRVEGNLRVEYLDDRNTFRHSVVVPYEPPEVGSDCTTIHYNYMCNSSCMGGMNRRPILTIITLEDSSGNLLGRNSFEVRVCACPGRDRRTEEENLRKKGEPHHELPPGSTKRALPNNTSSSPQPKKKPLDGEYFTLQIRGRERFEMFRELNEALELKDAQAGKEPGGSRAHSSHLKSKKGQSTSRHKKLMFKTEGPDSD
Outline: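 Plated HCT116 p53-bla cells (4000/well) received compound after 5 h, then 16 h at 37C/5% CO2. CCF4-AM added, 2 h RT. Ratio of 460 to 530 nm emission taken as the p53 reporter signal.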

[5] = biological target: Cellular tumor antigen p53 (Homo sapiens) (UniProt P04637); assay: TOX21_p53_BLA_p3_ratio: Tox21 HCT-116 p53 Agonism Beta-lactamase Assay, Ratio, Phase 3 (AID 2283596)
Outline: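 Cells were seeded at 4000/well, rested 5 h at 37C, then dosed with DMSO compound solutions (217-fold dilution) for 16 h. CCF4-AM substrate was loaded for 2 h at room temperature, and the 460/530 nm emission ratio was fitted for gain of signal versus DMSO.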

[6] = biological target: Cellular tumor antigen p53 (Homo sapiens) (UniProt P04637); assay: TOX21_p53_BLA_p4_ratio: Tox21 HCT-116 p53 Agonism Beta-lactamase Assay, Ratio, Phase 4 (AID 2283601)
Outline: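 HCT116 cells carrying an inducible beta-lactamase reporter were plated at 4000 cells/well, rested 5 h, then exposed to compounds in DMSO (217-fold dilution) for 16 h at 37C. CCF4-AM substrate was loaded 2 h at room temperature; 460/530 nm emission ratio scored gain-of-signal versus DMSO.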

[7] = Tanguay_ZF_120hpf_MORT_legacy: (Legacy) Oregon State University Tanguay Lab 120 Hour Post-fertilization zebrafish Assay for Mortality (AID 2283633);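 as to AC50: fitted as increase in binary mortality versus DMSO negative control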
Outline: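 5D WT zebrafish, chorion removed 4 hpf; 1 embryo/well from 6 hpf; static exposure to 120 hpf, 28C, dark, sealed. Final DMSO 0.64%. Readout: binary mortality, brightfield, 24 + 120 hpf; DMSO as negative control.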

[8] = Tanguay_ZF_120hpf_YSE_legacy: (Legacy) Oregon State University Tanguay Lab 120 Hour Post-fertilization zebrafish Assay for Yolk Sac Edema (AID 2283634)
Outline: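 Dechorionate (pronase, 4 hpf) → place one 6 hpf embryo per well → static compound exposure, sealed and foil-covered, 28C, to 120 hpf → record yolk sac edema as present or absent. Final DMSO 0.64%.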

[9] = Tanguay_ZF_120hpf_AXIS_legacy: (Legacy) Oregon State University Tanguay Lab 120 Hour Post-fertilization zebrafish Assay for Body Axis Malformation (AID 2283635);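 as to AC50: potency for an increased fraction of larvae scored with body axis malformation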
Outline: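 Chorion is removed with pronase at 4 hpf, then single 6 hpf embryos are dosed (final DMSO 0.64%) and held statically at 28C in sealed, foil-covered plates. At 120 hpf body axis malformation is recorded as present or absent.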

[10] = Tanguay_ZF_120hpf_EYE_legacy: (Legacy) Oregon State University Tanguay Lab 120 Hour Post-fertilization zebrafish Assay for Eye Malformation (AID 2283636);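 also: binary presence or absence of eye malformation scored by brightfield in 120 hpf larvae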
Outline: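 Static waterborne exposure of dechorionated zebrafish embryos (strain Tropical 5D), 6 to 120 hpf, sealed plates at 28C, 0.64% DMSO vehicle. Eye malformation is scored as a binary endpoint, with gain of signal analysed relative to DMSO.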

[11] = Tanguay_ZF_120hpf_SNOU_legacy: (Legacy) Oregon State University Tanguay Lab 120 Hour Post-fertilization zebrafish Assay for Snout Malformation (AID 2283637)
Outline: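 Dechorionated zebrafish, individually housed from 6 hpf in covered, sealed wells at 28C with 0.64% DMSO vehicle, were examined at 120 hpf for snout malformation. Responses were binary and analysed positive-direction relative to DMSO.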

[12] = Tanguay_ZF_120hpf_JAW_legacy: (Legacy) Oregon State University Tanguay Lab 120 Hour Post-fertilization zebrafish Assay for Jaw Malformation (AID 2283638);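 as to AC50: active means more embryos with jaw malformation than DMSO controls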
Outline: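 Steps: dechorionate 4 hpf embryos (pronase); plate 1/well at 6 hpf; add test chemical, 0.64% DMSO final; seal, cover, hold at 28C statically to 120 hpf; score jaw defect presence/absence microscopically. Dead embryos not scored.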

[13] = Tanguay_ZF_120hpf_OTIC_legacy: (Legacy) Oregon State University Tanguay Lab 120 Hour Post-fertilization zebrafish Assay for Otic Vesicle Malformation (AID 2283639)
Outline: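 Binary scoring of otic vesicle defects at 120 hpf in zebrafish (Tropical 5D) held under static exposure at 28C, sealed and shaded, with final DMSO 0.64%. Embryos dying by 24 or 120 hpf excluded; fitted positively against DMSO.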

[14] = Tanguay_ZF_120hpf_PE_legacy: (Legacy) Oregon State University Tanguay Lab 120 Hour Post-fertilization zebrafish Assay for Pericardial Edema (AID 2283640)
Outline: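 Embryos from wild-type 5D adults were staged, then dosed in 0.64% DMSO. They were kept sealed in the dark at 28C until 120 hpf. Pericardial edema was then recorded as present or absent.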

[15] = TOX21_p53_BLA_p3_viability: Viability Assessment in the Tox21 HCT-116 p53 Agonism Beta-lactamase Assay, Phase 3 (AID 2283593);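 also: cells exposed to compound for 16 h before reading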
Outline: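 HCT-116 cells (4000/well) rested 5 h at 37C, then got DMSO compounds by pin tool (217-fold dilution) for 16 h at 37C, 5% CO2. After the bla read, CellTiter-Glo was added and luminescence read at 30 min, room temperature.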

[16] = TOX21_p53_BLA_p5_viability: Viability Assessment in the Tox21 HCT-116 p53 Agonism Beta-lactamase Assay, Phase 5 (AID 2283600)
Outline: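 Workflow: seed 4000 cells per well, wait 5 h, add compounds (DMSO, 217-fold dilution), incubate 16 h, load CCF4-AM 2 h, add CellTiter-Glo, read luminescence after 30 min.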

[17] = TOX21_p53_BLA_p4_viability: Viability Assessment in the Tox21 HCT-116 p53 Agonism Beta-lactamase Assay, Phase 4 (AID 2283597);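 also: hits lower the luminescence signal meaning cytotoxicity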
Outline: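 Readout: ATP luminescence (CellTiter-Glo), measured 30 min after reagent addition at RT. The reagent followed a 2 h CCF4-AM incubation, and the cells had been exposed to compound for 16 h at 37C.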

[18] = Tanguay_ZF_120hpf_BRAI_legacy: (Legacy) Oregon State University Tanguay Lab 120 Hour Post-fertilization zebrafish Assay for Brain Malformation (AID 2283641)
Outline: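 Wild-type 5D larvae, static waterborne exposure to 120 hpf, 28C, 0.64% v/v DMSO. Brightfield scoring of brain defects, binary; dead embryos excluded. Positive ctrl 5uM trimethyltin chloride.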

[19] = biological target: Cellular tumor antigen p53 (Homo sapiens) (UniProt P04637); assay: TOX21_p53_BLA_p5_ratio: Tox21 HCT-116 p53 Agonism Beta-lactamase Assay, Ratio, Phase 5 (AID 2283599)
Outline: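 HCT-116 cells carrying a p53-inducible beta-lactamase reporter were seeded at 4000 cells/well and dosed after 5 h with compound in DMSO (217-fold dilution). After 16 h at 37C, CCF4-AM substrate was added for 2 h, and the 460/530 nm emission ratio was scored as gain-of-signal versus DMSO.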

Measured: AC50

Cn1cc(-c2ccccc2)c(=O)c(-c2cccc(C(F)(F)F)c2)c1
active: [1] 15 µM
not listed: [15] | [16] | [17] | [18] | [19]
inactive: all other assays above

Oc1ccccc1Cl
not listed: [8] | [9] | [11] | [12] | [14] | [17] | [18] | [19]
inactive: all other assays above

CC(C)(O)c1cnn2c(-c3ccc(F)c(-c4c(F)cccc4C#N)c3)cnc2n1
not listed: [5] | [7] | [15] | [16] | [19]
inactive: all other assays above

CC(O)CCO (centres undefined)
not listed: [15]
inactive: all other assays above

Nc1ccc(Cl)cc1N
active: [1] 21 µM | [2] 35.2 µM | [7] 25.3 µM
not listed: [15] | [18] | [19]
inactive: all other assays above

CC(C)(C)C(O)(CCc1ccc(Cl)cc1)Cn1cncn1 (centres undefined)
active: [2] 72 µM
not listed: [12] | [15] | [18]
inactive: all other assays above

CNC(=O)Oc1cccc2c1OC(C)(C)C2
active: [9] 6.79 µM | [11] 43.9 µM | [12] 36 µM
not listed: [15] | [17] | [18]
inactive: all other assays above

CCN(CC)CCO
not listed: [11] | [12] | [15] | [18] | [19]
inactive: all other assays above
